Records with an inconclusive call do not appear. Entries that show only a call come without a potency. Unmarked numbers belong to inactive results. Active and inactive are the calls of the source. Calls follow the shape of the dose curve; as a rule, active = well fitted inhibition curve with a large enough effect; inconclusive = small, poorly fitted or top-dose-only effect; inactive = flat fitted curve, though single readings scatter.
Key:
[1] = qHTS profiling for inhibitors of Plasmodium falciparum proliferation (AID 504749); also: nearly all actives have a fitted effect of over 60% in size; settings: P. falciparum in erythrocytes, SYBR Green DNA, 72 h
In short: (§1)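 Parasite proliferation within erythrocytes, 72 h exposure. Endpoint: SYBR Green I fluorescence after overnight lysis at room temperature. Controls: 0.29 uM artemisinin, DMSO.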

3D7 = experiment: as above; settings: P. falciparum in erythrocytes, SYBR Green DNA, 72 h; series mostly up to 28.7 µM
In short: as §1

7G8 = experiment: as above; settings: P. falciparum in erythrocytes, SYBR Green DNA, 72 h; series mostly up to 28.7 µM
In short: as §1

AA1029 = experiment: as above; settings: P. falciparum in erythrocytes, SYBR Green DNA, 72 h; series mostly up to 28.7 µM
In short: as §1

AS120 = experiment: as above; settings: P. falciparum in erythrocytes, SYBR Green DNA, 72 h; series mostly up to 28.7 µM
In short: as §1

ATS189 = experiment: as above; settings: P. falciparum in erythrocytes, SYBR Green DNA, 72 h; series mostly up to 28.7 µM
In short: as §1

ATS95 = experiment: as above; settings: P. falciparum in erythrocytes, SYBR Green DNA, 72 h; series mostly up to 28.7 µM
In short: as §1

C2A = experiment: as above; settings: P. falciparum in erythrocytes, SYBR Green DNA, 72 h; series mostly up to 28.7 µM
In short: as §1

CP185 = experiment: as above; settings: P. falciparum in erythrocytes, SYBR Green DNA, 72 h; series mostly up to 28.7 µM
In short: as §1

[2] = at 12.8 µM (top of the series), parasite line A
[3] = at 12.8 µM (top of the series), parasite line B
[4] = at 28.7 µM (top of the series), parasite line A
[5] = at 28.7 µM (top of the series), parasite line B
Potency is read from the fitted curve at half-maximal effect.

| SMILES | activity, negative = inhibition [1, 2] [%] | activity, negative = inhibition [1, 3] [%] | Potency (3D7) | Potency (7G8) | Potency (AA1029) | Potency (AS120) | Potency (ATS189) | Potency (ATS95) | Potency (C2A) | Potency (CP185) | Potency ([1]; parasite line A) | Potency ([1]; parasite line B) | activity, negative = inhibition [1, 4] [%] | activity, negative = inhibition [1, 5] [%] |
| --- | --- | --- | --- | --- | --- | --- | --- | --- | --- | --- | --- | --- | --- | --- |
| Cc1cc2cc3c(C)cc(=O)oc3c(C)c2o1 | 2 | 12.4 | inactive | inactive | inactive | inactive | inactive | inactive | inactive | inactive | – | – | – | – |
| N=C(N=C(N)N)N1CCOCC1 | -9.52 | 11.1 | inactive | inactive | inactive | – | inactive | inactive | inactive | inactive | – | – | – | – |
| Cc1cccc(C)c1OCC(=O)N[C@@H](Cc1ccccc1)[C@@H](O)C[C@H](Cc1ccccc1)NC(=O)[C@H](C(C)C)N1CCCNC1=O | – | – | 7.08 µM (active) | 0.794 µM (active) | 3.55 µM (active) | 1.41 µM (active) | 3.98 µM (active) | 3.98 µM (active) | 11.2 µM (active) | 10 µM (active) | 8.91 µM (active) | 5.01 µM (active) | – | – |
| COc1ccc(C2(C#N)CCC(C(=O)O)CC2)cc1OC1CCCC1 (stereo not given) | – | – | inactive | inactive | inactive | inactive | inactive | inactive | inactive | inactive | – | – | 10.1 | -9.11 |
| O=C1CCc2ccc(OCCCCN3CCN(c4cccc(Cl)c4Cl)CC3)cc2N1 | – | – | – | 12.6 µM (active) | – | – | – | – | – | – | – | – | – | – |
| CCCCC(CC)COC(=O)C(C#N)=C(c1ccccc1)c1ccccc1 (stereo not given) | – | – | – | 10 µM (active) | – | – | – | – | inactive | – | 11.2 µM (active) | – | – | – |
| CN1CCC(=C2c3ccccc3CCc3sccc32)CC1 | – | – | inactive | 11.2 µM (active) | 6.31 µM (active) | – | – | – | inactive | – | – | – | -27.4 | -20.6 |
| Cc1cc(=O)c2c(O)c3c(O)cc(=O)c4c3c3c(cc(O)c1c23)C(C)(C)C=4O | – | – | 1.58 µM (active) | – | 1.78 µM (active) | 1.78 µM (active) | 1.41 µM (active) | 2 µM (active) | 1.58 µM (active) | 1.58 µM (active) | 2.51 µM (active) | 1 µM (active) | – | – |
| CC1(C)NC(=O)N(c2ccc([N+](=O)[O-])c(C(F)(F)F)c2)C1=O | – | – | inactive | inactive | inactive | inactive | inactive | inactive | inactive | inactive | – | – | -1.6 | 7.49 |
| CCN(CCO)CCCC(C)Nc1ccnc2cc(Cl)ccc12 (stereo not given) | – | – | 0.562 µM (active) | – | inactive | inactive | inactive | inactive | inactive | inactive | 0.708 µM (active) | 1 µM (active) | – | – |
| O=C1c2ccccc2-c2n[nH]c3cccc1c23 | – | – | inactive | – | inactive | inactive | inactive | inactive | inactive | inactive | – | – | -18.5 | -1.75 |
| Cc1c(C(=O)NN2CCCCC2)nn(-c2ccc(Cl)cc2Cl)c1-c1ccc(Cl)cc1 | – | – | – | 12.6 µM (active) | – | 12.6 µM (active) | – | – | – | – | – | 11.2 µM (active) | – | – |
| CC1(C)CCC(C)(C)c2cc(NC(=O)c3ccc(C(=O)O)cc3)ccc21 | – | – | inactive | – | inactive | inactive | inactive | inactive | inactive | inactive | – | – | -1.01 | -5.09 |
| COC1=C(OC)C(=O)C(CCCCCCCCCCO)=C(C)C1=O | – | – | – | – | inactive | inactive | inactive | inactive | inactive | inactive | – | – | -28.8 | -11.7 |
| CC(S)C(=O)NCC(=O)O (stereo not given) | – | – | inactive | – | inactive | inactive | inactive | inactive | inactive | inactive | – | – | 5.37 | 13.7 |
| CCc1nc(N)nc(N)c1-c1ccc(Cl)cc1 | – | – | 0.0794 µM (active) | 10 µM (active) | inactive | – | inactive | inactive | inactive | inactive | 0.0501 µM (active) | 3.16 µM (active) | – | – |
| Cc1cc(C2CCCCC2)n(O)c(=O)c1 | – | – | – | 3.16 µM (active) | – | 3.55 µM (active) | – | – | – | – | – | 3.55 µM (active) | – | – |
| CCN(CC)CCOc1ccc(Cc2ccccc2)cc1 | – | – | inactive | 12.6 µM (active) | inactive | inactive | inactive | inactive | inactive | inactive | – | – | 8.39 | 6.88 |
| Cc1nc(Nc2ncc(C(=O)Nc3c(C)cccc3Cl)s2)cc(N2CCN(CCO)CC2)n1 | – | – | – | 5.62 µM (active) | – | 12.6 µM (active) | – | – | – | – | – | – | – | -17.2 |
| O=C(O)c1cccc(-c2noc(-c3ccccc3F)n2)c1 | – | – | inactive | inactive | inactive | inactive | inactive | inactive | inactive | inactive | – | – | -1.01 | 10.4 |
| CCC(C)(Oc1ccc(C2(c3ccc(OC(C)(CC)C(=O)O)cc3)CCCCC2)cc1)C(=O)O (stereo not given) | – | – | inactive | inactive | inactive | inactive | inactive | inactive | inactive | inactive | – | – | 2.31 | -9.49 |
| Clc1ccc(C(Cn2ccnc2)OCc2ccsc2Cl)c(Cl)c1 (stereo not given) | – | – | 2.51 µM (active) | 0.447 µM (active) | 7.94 µM (active) | 1.12 µM (active) | 6.31 µM (active) | 7.08 µM (active) | – | 7.94 µM (active) | 2.82 µM (active) | 2.82 µM (active) | – | – |
| CN(C)c1ccc2nc3ccc(=[N+](C)C)cc-3sc2c1 | – | – | 0.0398 µM (active) | 0.0028 µM (active) | 0.0794 µM (active) | 0.0631 µM (active) | 0.0794 µM (active) | 0.0708 µM (active) | 0.141 µM (active) | 0.0891 µM (active) | 0.0447 µM (active) | 0.0631 µM (active) | – | – |
| CN(c1nccc(=O)[nH]1)C1CCN(c2nc3ccccc3n2Cc2ccc(F)cc2)CC1 | – | – | inactive | 11.2 µM (active) | – | – | inactive | – | inactive | inactive | – | – | -22.1 | -10.5 |
| Cc1ccc(NC(=O)c2ccc(CN3CCN(C)CC3)cc2)cc1Nc1nccc(-c2cccnc2)n1 | – | – | – | 7.94 µM (active) | 11.2 µM (active) | 8.91 µM (active) | 12.6 µM (active) | 10 µM (active) | 11.2 µM (active) | – | – | 11.2 µM (active) | – | – |
| CNC[C@H](O)c1ccc(O)c(O)c1 | – | – | – | inactive | inactive | inactive | inactive | inactive | inactive | inactive | – | – | -8.23 | 3.15 |
| Cc1cc(=O)oc2cc(O)ccc12 | – | – | – | inactive | inactive | – | – | inactive | – | – | – | – | – | – |
